Screening data (PubChem BioAssay)
NR3A LBD binder: modulators (binders) of human NR3A ligand-binding domain; hit rate 2.5% among 340,000; AID 1259313; NR3A LBD differential scanning fluorimetry, Tm shift; 0% = protein alone, 100% = glycine-bound protein; Tm shift relative to glycine control, % at 25 µM;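 active means melting temperature shift of at least 10% of the positive control shift, at one fixed dose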
FAS TE block: inhibitors of human fatty acid synthase thioesterase domain | hit rate 0.67% among 360,000 | AID 602261 | recombinant FAS-TE, OMFH fluorogenic substrate, fluorescence endpoint | P49327 | inhibition, % at 15 µM;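 active means compounds whose normalised, plate-corrected inhibition of enzyme fluorescence in the single-dose primary screen is 50% or more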;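 further: 0% = DMSO with enzyme and 100% = substrate without enzyme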
Target sequence (P49327 whole entry, looked up, the tested form may be a part): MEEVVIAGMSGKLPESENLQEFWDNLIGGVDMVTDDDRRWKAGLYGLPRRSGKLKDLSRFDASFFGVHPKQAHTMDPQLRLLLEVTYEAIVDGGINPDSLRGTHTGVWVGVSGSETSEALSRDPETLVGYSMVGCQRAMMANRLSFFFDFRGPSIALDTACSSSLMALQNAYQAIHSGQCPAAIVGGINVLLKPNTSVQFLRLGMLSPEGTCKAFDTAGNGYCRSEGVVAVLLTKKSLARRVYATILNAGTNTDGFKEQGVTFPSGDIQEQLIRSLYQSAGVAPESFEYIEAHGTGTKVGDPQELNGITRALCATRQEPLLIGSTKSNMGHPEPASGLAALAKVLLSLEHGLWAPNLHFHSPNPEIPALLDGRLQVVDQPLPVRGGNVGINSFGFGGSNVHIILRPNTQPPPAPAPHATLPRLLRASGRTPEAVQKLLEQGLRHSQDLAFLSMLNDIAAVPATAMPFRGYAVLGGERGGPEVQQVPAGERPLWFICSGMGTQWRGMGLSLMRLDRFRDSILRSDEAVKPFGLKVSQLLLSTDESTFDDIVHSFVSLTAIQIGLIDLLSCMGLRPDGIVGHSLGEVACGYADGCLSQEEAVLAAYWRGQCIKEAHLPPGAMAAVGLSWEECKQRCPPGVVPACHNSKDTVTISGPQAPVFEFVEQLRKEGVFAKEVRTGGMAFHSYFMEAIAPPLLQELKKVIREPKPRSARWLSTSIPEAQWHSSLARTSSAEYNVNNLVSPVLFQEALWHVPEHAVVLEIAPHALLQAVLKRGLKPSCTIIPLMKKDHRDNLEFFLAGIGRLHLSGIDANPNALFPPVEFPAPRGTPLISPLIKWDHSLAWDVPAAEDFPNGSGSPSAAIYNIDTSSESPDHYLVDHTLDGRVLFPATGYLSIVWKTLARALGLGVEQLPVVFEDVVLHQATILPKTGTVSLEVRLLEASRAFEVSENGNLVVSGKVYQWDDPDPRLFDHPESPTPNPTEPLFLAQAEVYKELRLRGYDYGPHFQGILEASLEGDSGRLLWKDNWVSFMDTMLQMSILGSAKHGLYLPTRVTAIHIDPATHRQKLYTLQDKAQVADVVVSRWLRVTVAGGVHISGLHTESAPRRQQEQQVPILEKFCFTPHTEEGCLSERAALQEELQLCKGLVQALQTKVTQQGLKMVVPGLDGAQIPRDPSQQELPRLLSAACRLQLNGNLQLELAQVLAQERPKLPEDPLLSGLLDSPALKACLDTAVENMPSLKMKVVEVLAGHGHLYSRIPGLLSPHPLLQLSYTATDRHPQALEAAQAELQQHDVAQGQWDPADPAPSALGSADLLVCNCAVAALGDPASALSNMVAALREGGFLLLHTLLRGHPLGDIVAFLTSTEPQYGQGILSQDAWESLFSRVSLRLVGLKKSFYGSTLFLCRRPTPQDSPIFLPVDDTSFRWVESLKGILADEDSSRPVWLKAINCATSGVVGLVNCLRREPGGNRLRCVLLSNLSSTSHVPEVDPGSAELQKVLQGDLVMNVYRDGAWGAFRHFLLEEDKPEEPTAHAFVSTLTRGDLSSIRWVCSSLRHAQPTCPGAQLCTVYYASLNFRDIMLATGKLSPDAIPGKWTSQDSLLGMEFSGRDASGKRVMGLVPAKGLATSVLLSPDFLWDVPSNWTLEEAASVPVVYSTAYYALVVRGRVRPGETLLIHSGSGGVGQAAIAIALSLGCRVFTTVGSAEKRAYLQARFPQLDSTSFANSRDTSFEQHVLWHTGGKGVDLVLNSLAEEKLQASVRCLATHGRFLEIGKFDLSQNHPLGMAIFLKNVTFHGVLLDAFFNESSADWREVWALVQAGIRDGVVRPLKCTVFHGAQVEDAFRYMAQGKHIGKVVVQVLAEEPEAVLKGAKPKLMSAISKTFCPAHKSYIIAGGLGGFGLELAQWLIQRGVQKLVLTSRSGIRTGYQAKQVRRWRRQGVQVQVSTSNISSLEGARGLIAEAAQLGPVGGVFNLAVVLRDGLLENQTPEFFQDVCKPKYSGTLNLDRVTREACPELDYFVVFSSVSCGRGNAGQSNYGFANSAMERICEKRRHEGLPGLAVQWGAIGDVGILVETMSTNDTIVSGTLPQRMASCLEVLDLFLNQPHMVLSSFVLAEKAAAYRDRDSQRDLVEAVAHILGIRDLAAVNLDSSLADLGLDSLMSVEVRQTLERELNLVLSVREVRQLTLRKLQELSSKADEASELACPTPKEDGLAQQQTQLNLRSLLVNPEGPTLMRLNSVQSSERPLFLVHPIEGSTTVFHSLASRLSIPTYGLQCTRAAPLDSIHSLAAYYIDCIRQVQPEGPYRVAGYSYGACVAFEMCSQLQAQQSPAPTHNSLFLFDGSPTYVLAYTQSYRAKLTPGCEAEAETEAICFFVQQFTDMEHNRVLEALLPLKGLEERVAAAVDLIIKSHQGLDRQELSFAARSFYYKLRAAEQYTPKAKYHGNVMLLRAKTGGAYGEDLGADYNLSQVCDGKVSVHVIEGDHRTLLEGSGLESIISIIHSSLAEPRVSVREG
ADAM17 inh: ADAM17 inhibition, QFRET primary screen; P78536; recombinant ADAM17, EDANS/DABCYL FRET peptide cleavage; inhibition, % at 6.95 µM; hit rate 0.83% among 370,000; AID 720648;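 active means inhibition above the mean of compounds lying between control limits plus 3 SD, set per campaign, cut at about 8.5% in these data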;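 further: 0% = DMSO-only wells as the low control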
aDG glyco up: increases alpha dystroglycan glycosylation. Pro5-aDG cells, alpha-DG glycosylation AlphaScreen (IIH6); 0% Pro5, 100% B10-LARGE cell signal. activation, % at 10 µM. hit rate 0.22% among 360,000. AID 624168;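 active means activation of at least 8% versus controls, or a plate z-score of at least 8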;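 further: Pro5 are CHO cells carrying HIG-tagged alpha-DG that lacks glycosylation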
ADAM10 inh: inhibits human ADAM10; O14672; recombinant ADAM10, EDANS/DABCYL FRET peptide cleavage, 3 h; inhibition, % at 7 µM; hit rate 0.62% among 370,000; AID 720582;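 active means inhibition above a per-campaign cutoff equal to the mean of compounds falling between control-based bounds plus 3 SD, cut at about 20% in these data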;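 further: 0% = DMSO wells while the 100% control is not disclosed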
FAS-TE conf: FAS thioesterase (human) inhibition, confirmation; shares compounds with FAS TE block; recombinant FAS-TE, OMFH fluorogenic substrate, fluorescence; inhibition, % at 15 µM; hit rate 45% among 2,300;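 active means compounds inhibiting the enzyme by at least 50% at 15 µM in any one of the replicates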;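 further: 0% = enzyme with DMSO only and 100% = wells lacking enzyme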
The depositor's hits bear a star; / = no result shown. The list is not random: actives were taken first. Their share in the collection is about 4%.

SMILES | NR3A LBD binder | FAS TE block | ADAM17 inh | aDG glyco up | ADAM10 inh | FAS-TE conf
O=C(CSc1nc2cc(Cl)ccc2c(=O)n1Cc1ccco1)Nc1ccc(S(=O)(=O)N2CCOCC2)cc1 | 3 | 88* | 4 | -1 | 15 | 18
O=c1[nH]c2cc([N+](=O)[O-])c([N+](=O)[O-])cc2[nH]c1=O | -1 | 66* | -2 | 0 | -2 | 73*
CCN(CC)C(=O)C(=O)Nc1ccc(Oc2ccccc2)cc1 | 0 | 5 | -2 | 0 | -1 | /
COc1cc2cc(CN(Cc3cccs3)C(=S)Nc3ccccc3)c(=O)[nH]c2cc1OC | 17* | 79* | -32 | 0 | -115 | 31
O=C(CCN1C(=O)/C(=C\c2ccccc2Cl)SC1=S)Nc1cccnc1 | -6 | 57* | 3 | 0 | -6 | 54*
Cc1cccc(C2=NN(c3ccccc3)[C@@H](C(=O)N3CCOC3=O)[C@@H]2c2ccc([N+](=O)[O-])cc2)c1 | 8 | 92* | 7 | 0 | 13 | 17
N#C/C(=C\c1c(N2CCN(c3ccccc3)CC2)nc2ccccn2c1=O)S(=O)(=O)c1ccccc1 | -8 | 71* | -6 | 0 | -2 | 9
Cc1ccc(CNC(=O)c2ccc(N3CCC4(CC3)CC(c3ccccc3)=NO4)c(NC(=O)c3c(Cl)cccc3Cl)c2)cc1 | 1 | 63* | 3 | 0 | 8 | 21
CCCCc1ccc(C2C3=C(CC(C)(C)CC3=O)NC3=C2C(=O)c2ccccc23)cc1 (configuration not stated) | 4 | 63* | -3 | 2 | -6 | 11
C[C@H](NC(=O)c1[nH]cnc1C(=O)Nc1ccccc1)c1ccccc1 | -5 | 22 | 6 | 0 | 14 | /
Cc1ccc(NC(=O)COC(=O)c2cc(Cl)ccc2[N+](=O)[O-])c(C)c1 | 6 | 16 | -4 | 0 | -15 | /
CCOC(=O)c1ccc(NC(=O)CN(c2ccc(C)cc2)S(=O)(=O)c2c(C)n[nH]c2C)cc1 | -2 | 6 | 5 | 0 | 17 | /
CC1=NN(C(N)=S)C(=O)C1N=Nc1ccc(O)cc1 (configuration not stated) | -2 | -6 | 4 | 0 | 4 | /
CC(C)c1cc(C(=O)N(C2CCCCC2)C2CCCCC2)no1 | / | / | -5 | / | -9 | /
O=C(N/N=C/c1cc2c(cc1Br)OCO2)c1ccccn1 | -1 | -2 | -1 | 0 | -9 | /
N/C(=N\OC(=O)CCC1CCCC1)c1cccc([N+](=O)[O-])c1 | 1 | 62* | -5 | 0 | -5 | 66*
CCN(C(=O)COC(=O)c1cc([N+](=O)[O-])ccc1N1CCOCC1)C1CCS(=O)(=O)C1 (configuration not stated) | 0 | 4 | -8 | 0 | -9 | /
CS(=O)(=O)c1ccccc1C(=O)Nc1ccc(-c2nc3ccccc3[nH]2)cc1 | -6 | -4 | 3 | 0 | 6 | /
CC1CCCN(C(C(=O)Nc2ccc3c(c2)OCO3)c2ccccc2)C1 (configuration not stated) | -4 | 6 | 3 | 0 | 13 | /
CC(C)=C[C@@H]1C[C@H](C)[C@H]2CC[C@H](C)c3c(O[C@@H]4O[C@@H](C)[C@@H](O)[C@@H](O)[C@@H]4O)c(O)c(C)c1c32 | -1 | 8 | / | 0 | / | /
CC(C(=O)NCCC1=CCCCC1)c1ccc([N+](=O)[O-])cc1 (configuration not stated) | -1 | 70* | -1 | 0 | 5 | 69*
Cc1cc2nc(/N=C(\N)NC(=O)N3c4ccccc4Sc4ccccc43)nc(C)c2cc1C | -13 | 62* | -14 | 0 | -38 | 14
CC(C)Oc1ccc(S(=O)(=O)N2CCOCC2)cc1NC(=O)C1CCCCC1 | 0 | 1 | -2 | 0 | -7 | /
COc1ccc(NC(=O)CN(c2ccc([N+](=O)[O-])cc2)S(=O)(=O)c2ccccc2)c(OC)c1 | -15 | 70* | 3 | 0 | 12 | 68*
CN(c1ccccc1)S(=O)(=O)c1ccc(Cl)c(C(=O)Nc2nc3ccccc3[nH]2)c1 | -18 | 21 | 4 | 0 | -6 | /
SMILES | NR3A LBD binder | FAS TE block | ADAM17 inh | aDG glyco up | ADAM10 inh | FAS-TE conf
O=[N+]([O-])c1cccc(-c2nc3ccc([N+](=O)[O-])cc3[nH]2)c1 | -2 | 28 | -2 | 0 | 2 | /
CC1(C(=O)NS(=O)(=O)c2cccc(Cl)c2)CCN1C(=O)Cc1ccsc1 (configuration not stated) | / | -10 | 2 | 0 | 1 | /
CCCCC1=NN(C(=O)c2ccncc2)C(O)(C(F)(F)F)C1 (configuration not stated) | 0 | -3 | 1 | 0 | 1 | /
CC(NC(=O)c1ccc([N+](=O)[O-])cc1Cl)C1CC2CCC1C2 (configuration not stated) | -1 | 57* | 4 | 0 | 12 | 66*
O=C(NCc1ccco1)C12CN(Cc3ccccc3)CC1C(c1cccc([N+](=O)[O-])c1)=NO2 (configuration not stated) | -2 | 54* | -2 | 0 | 11 | 47
COC(=O)c1ccc2c(=O)n(-c3ccccc3)c(SCN3C(=O)c4ccccc4C3=O)nc2c1 | 0 | 62* | 1 | 0 | 4 | 3
CS(=O)(=O)c1ccc(-c2csc(C(O)c3cccc(Cl)c3)n2)cc1 (configuration not stated) | / | 52* | -3 | 0 | -2 | 17
CC[C@@]12C(=O)N(c3cccc(Br)c3)C(=O)N1[C@H](c1ccc(Cl)cc1)[C@@H]1C(=O)N(C3CCCCC3)C(=O)[C@@H]12 | -9 | 87* | 0 | 1 | 4 | 19
COC(=O)CC/C(=N/Nc1ccc(Cl)c(Cl)c1)C(=O)OC | 2 | 22 | 0 | 0 | -3 | /
O=C(NCCc1cccs1)C12CN(Cc3ccccc3)CC1C(c1cccc([N+](=O)[O-])c1)=NO2 (configuration not stated) | -2 | 51* | -3 | 0 | -6 | 41
COc1ccccc1OCCNc1cc(N2CCCCC2)ccc1[N+](=O)[O-] | 1 | 29 | -1 | 0 | -1 | /
COc1cc(-c2nnc3n2N=C(c2ccccc2)CS3)cc(OC)c1OC | -1 | 2 | -1 | 0 | 7 | /
Cc1cc(NS(=O)(=O)c2ccc(NC(=O)C(C)Oc3ccc(C(C)C)cc3)cc2)no1 (configuration not stated) | -1 | 2 | -3 | 0 | -4 | /
O=C(Cn1nnc(-c2ccccc2-n2cnnn2)n1)NCc1ccccc1 | -13 | -6 | 0 | 0 | 3 | /
CCN1C(=O)[C@H]2[C@@H](c3ccc(C(F)(F)F)cc3)N[C@]3(CCCN(Cc4ccccc4)C3=O)[C@H]2C1=O | / | -3 | -1 | 0 | -2 | /
CC(Oc1cccc([N+](=O)[O-])c1)C(=O)NCCC1=CCCCC1 (configuration not stated) | 2 | 72* | -2 | 0 | -2 | 38
Cc1cccc(C)c1Cn1c(C)c(C(=O)NCc2ccc([N+](=O)[O-])cc2)sc1=O | / | 61* | 4 | 0 | 14 | 62*
